Reference: PubChem BioAssay AID1117319 (Southern Research Institute, 2015)
Values joined by “and” are separate entries in the source; they are usually repeats but may differ in a detail not shown here. Equal values may be shown once. Among all 260,000 compounds or so, about 1,500 (0.58%) were called active. Inconclusive results (about 5%) are left out. These entries were drawn from the full list. Potency and affinity values are given separately. A number with no mark means an inactive call.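 The calls were made as follows: active = inhibition above a set limit at one or more doses, reproduced on every date tested; inconclusive = results disagree between test dates, or hit never tested in dose response; inactive = the rest.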

Molecular target: Virion infectivity factor (Human immunodeficiency virus type 1 group M subtype B (isolate BH10)) + Virion infectivity factor (Human immunodeficiency virus type 1 group M subtype B (isolate BRU/LAI)) + Virion infectivity factor (Human immunodeficiency virus type 1 group M subtype B (isolate PCV12)) + Virion infectivity factor (Human immunodeficiency virus type 1 group M subtype B (isolate HXB2)) + DNA dC->dU-editing enzyme APOBEC-3G (Homo sapiens) (UniProt P69720+P69721+P69722+P69723+Q9HC16)
Test: inhibitors of Vif binding to APOBEC3G peptide, primary screen, biochemical, TR-FRET, GST-Vif 1-94, biotin-A3G peptide, dose response retest (AID 1117319);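 also: Vif residues 1-94 fused to GST binding biotinylated APOBEC3G peptide 110-148; 0% = full assay without inhibitor and 100% = GST in place of GST-Vif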
Details: hits give high values

Point of comparison: Cc1ccc(C)n1-c1ccsc1C(=O)CC#N, inhibition 22.9%. Against it:
- Cc1ccc(C(C)C)cc1OCCCCN1CCCC1 — lower, -6.06%
- Cc1ccc(S(=O)(=O)NC(=O)Nc2c(C)cccc2C)cc1 — lower, -2.09%
- CCOC(=O)/C=C1\SCC(=O)N1CC(=O)NC(C)C — lower, 0.13%
- CCOC(=O)/C=C1\SCC(=O)N1CC(=O)NC(C)c1ccccc1 (stereo not given) — lower, -4.1%
- O=C(CSc1nc2ccccc2n1Cc1ccccc1)N/N=C/c1ccccc1C(=O)O — lower, -4.24%
- C=CCC[C@H](Cc1ccc(F)cc1)C(=O)OC[C@@H](C)NC(=O)[C@H](CC=C)CC(=O)N(CCO)Cc1ccccc1 — lower, 0.83%
- COc1ccc(OC)c(Nc2nc(C3CC3)nc3c2nnn3Cc2ccccc2)c1 — lower, -2.66%
- COc1ccc(OC)c(-c2csc(NC(=O)c3ccc(OCC4CCCO4)cc3)n2)c1 (stereo not given) — lower, 6.81%
- C=CCNC(=O)C1COc2ccccc2O1 (stereo not given) — lower, -12.5%
- O=C(c1cccc(Br)c1)N1CCCc2ccccc21 — lower, 4.68%
- O=C(c1ccc(Br)cc1)N1CCCc2ccccc21 — lower, 4.85%
- O=C(c1ccccc1)N1CCCc2ccccc21 — lower, 16.3%
- O=C(NC(=S)N1CCCc2ccccc21)c1ccc(Cl)cc1 — lower, -35.9%
- O=C(NC(=S)N1CCCc2ccccc21)c1ccc(Br)cc1 — lower, -10.8%
- O=C(c1ccc(=O)[nH]c1)N1CCCc2ccccc21 — lower, 0.97%
- O=C(c1coc(=O)c(Br)c1)N1CCOCC1 — higher, 24.5%
- COc1ccccc1N1CCN(C(=O)c2coc(=O)c(Br)c2)CC1 — higher, 27.6%
- CSC1=C(C#N)C(c2sccc2C)CC(=O)N1 (stereo not given) — lower, -3.4%
- C[C@@H]1CCC[C@H](C)N1Cc1nc(Cc2ccccc2Cl)no1 — lower, -1.65%
- Oc1cccc(/C=N/n2c(C3CCCCC3)n[nH]c2=S)c1 — lower, 2.47%
- CC(=O)c1c(C)[nH]c(C(=O)CSc2ccc(F)cc2)c1C — higher, 29.5%
- CCOC(=O)N1CCN(C(=O)C2CCCCC2)CC1 — lower, -1.05%
- CCOc1ccsc1C(=O)OC — lower, 5.88%
- CC1(C)CC(=O)C(C=NCCO)=C(O)C1 — lower, -1.68%
- O=C(CNC(=O)c1ccc(Cl)cc1)OCN1C(=O)c2ccccc2C1=O — lower, -9.8%
- CCC(C)(C)n1nnnc1C(c1ccc2ncccc2c1)N1CCCCCC1 (stereo not given) — lower, 2.63%
- CCOC(=O)C(=O)NC(C)c1ccccc1 (stereo not given) — lower, 1.23%
- N#CC(C#N)=C1C(=O)N(CCN2CCOCC2)c2ccccc21 — lower, 19.1%
- COc1cc(CNCCc2ccccc2)ccc1OCc1ccc(Cl)nc1 — lower, 2.97%
- COc1ccc(CCNCc2ccc(OCc3ccc(Cl)nc3)c(OC)c2)cc1OC — lower, 5.39%
- CCOc1cccc2sc(N(CCCN(C)C)C(=O)c3ccc(S(=O)(=O)N4CCCCCC4)cc3)nc12 — lower, -5.19%
- O=C(Nc1ccc(NS(=O)(=O)c2ccccc2)cc1)c1ccccc1Cl — lower, 9.4%
- CCc1ccccc1NC(=O)Nc1ccc2c(c1)OCO2 — lower, -3.87%
- Cn1cccc1C(=O)NC(=O)COC(=O)C12CC3CC(CC(O)(C3)C1)C2 — lower, 9.63%
- Cn1cccc1C(=O)NC(=O)COC(=O)CC12CC3CC(CC(C3)C1)C2 — lower, -0.55%
- COc1ccc(Br)cc1/C=N/NC(=O)c1cccnc1 — lower, 4.05%
- CCC(C(=O)O)N1C(=O)/C(=C/C(C)=C/c2ccccc2)SC1=S (stereo not given) — lower, -2.68%
- O=C(O)CN1C(=O)/C(=C/C=C/c2ccccc2)SC1=S — lower, 5.16%
- O=C(O)C(Cc1ccccc1)N1C(=O)/C(=C/c2ccccc2)SC1=S (stereo not given) — lower, -5.34%
- O=C(O)CCN1C(=O)/C(=C/c2ccc(-c3nc4ccccc4s3)o2)SC1=S — lower, 1.36%
- O=C(O)C(Cc1ccccc1)N1C(=O)/C(=C/c2cccs2)SC1=S (stereo not given) — higher, 24.3%
- O=C(O)CCN1C(=O)/C(=C\c2ccc(-c3nc4ccccc4s3)o2)SC1=S — higher, 32.3%
- CCOc1cc(C2NC(=O)NC(C)=C2C(=O)OCc2ccccc2)ccc1O (stereo not given) — lower, 0.18%
- CCOC(=O)N1CCN(Cc2nc3c(c(=O)[nH]c(=O)n3C)n2Cc2ccccc2C)CC1 — higher, 23.6%
- O=C(CNC(=O)c1ccccc1)Nc1ccsc1C(=O)O — lower, -11.3%
- COc1ccc(Cc2noc(CN3CCNC(=O)CC3)n2)cc1OC — lower, 3.31%
- O=c1c2nnn(Cc3ccccc3)c2ncn1C/C=C/c1ccccc1 — lower, -0.52%
- CC(=O)c1ccc2c3c(ccc([N+](=O)[O-])c13)CC2 — lower, -4.85%
- Nc1ccc2c3c(ccc([N+](=O)[O-])c13)CC2 — lower, -1.18%
- Cc1nnc(SCCn2c(N3CCCCC3)nc3c2c(=O)[nH]c(=O)n3C)s1 — lower, 0.62%
- CCOc1ccccc1CNC(=O)Cn1c(=O)oc2ccccc21 — higher, 72.4%
- COc1ccccc1CNC(=O)CCn1c(=O)oc2ccccc21 — lower, 0.68%
- O=C(Nc1ccccc1N1CCOCC1)c1ccc2c(c1)OCCO2 — lower, -3.74%
- CC(OC(=O)/C=C/c1ccc2ccccc2n1)C(=O)N(C)c1ccccc1 (stereo not given) — lower, 1.44%
- Cc1ccc(Cn2nnnc2CN2CCC(O)(c3ccccc3F)CC2)cc1 — lower, 20%
- CCCCCCCCS(=O)CCC(=O)O (stereo not given) — lower, 11.3%
- CCCCCCCCCCCCC(=O)CCCCC(=O)O — lower, -6.1%
- O=C1CC(N2CCN(c3ccc(C(=O)c4ccc(F)cc4)cc3)CC2)C(=O)N1 (stereo not given) — higher, 28.2%
- CC(C)(C)NC(=O)c1sccc1C(=O)O — lower, 9.39%
- O=C(CNC(=O)c1cccc(Cl)c1)NCCCSc1ccccc1 — lower, -1.26%
- Nc1nc(N)c2cc(Sc3ccc(Cl)cc3)ccc2n1 — lower, -22.4%
- Cc1cc(-c2ccco2)n(CC(=O)O)n1 — lower, 5.45%
- Cc1cc(-c2ccccc2)n(-c2ccccc2)n1 — lower, 3.24%
- COc1ccc(NC(=S)NCCc2ccccc2)c(OC)c1 — lower, 18.1%
- COc1ccc(NC(=S)NCCc2c[nH]c3ccccc23)c(OC)c1 — lower, 20.9%
- COc1cc(OC)cc(C(=O)N2CCCC(c3nc(-c4ccc(C)o4)no3)C2)c1 (stereo not given) — higher, 32.4%
- COc1cccc(CN2CC(C(=O)N(C)CCCC3CCCC3)CCC2=O)c1 (stereo not given) — lower, -1.28%
- Cc1ccc2[nH]c(=O)c(C(c3nnnn3C3CCCC3)N3CCCc4ccccc43)cc2c1 (stereo not given) — lower, 16.5%
- O=c1cc(CSc2nnc(Nc3ccccc3F)s2)nc2sccn12 — lower, -10.7%
- COc1cc(C(=O)NCC(c2ccco2)N2CCCC2)ccc1OCc1ccccc1 (stereo not given) — lower, 3.67%
- COc1ccccc1C(CNC(=O)c1ccc(OCc2c(C)noc2C)cc1)N1CCCC1 (stereo not given) — lower, 7.05%
- Cc1ccc(NC(=O)COC(=O)CN2CCSC2=O)cc1Cl — lower, 7.83%
- Cc1ccc(/C=N/N=C/c2ccc(C)cc2)cc1 — lower, 1.03%
- Cc1ccc(/C=C2/CNC/C(=C/c3ccc(C)cc3)C2=O)cc1 — lower, 4.14%
- Cc1nc2ccccc2n1CCN1CCOCC1 — lower, -1%
- COC(=O)c1nn(-c2ccc(Oc3ccccc3)cc2)c(=O)cc1O — lower, 2.63%
- Nc1ccc(S(=O)(=O)N2CCOCCOCCOCCOCCOCC2)cc1 — lower, 1.81%
- C=C(C)C(=O)OCC(=O)NCc1ccccc1 — lower, -3.45%
- Oc1ccc(/C=N/NC2=NCCCCC2)cc1 — higher, 27.5%
- Oc1ccccc1/C=N/NC1=NCCCCC1 — lower, -2.42%
- O=C(O)c1cccc(S(=O)(=O)Nc2cccc(S(=O)(=O)N3CCCCCC3)c2)c1 — lower, 4%
- Cc1cccc(N(Cc2ccccc2F)S(C)(=O)=O)c1 — lower, 22.4%
- COc1ccc(C2=Nc3cccc4cccc(c34)N2)cc1 — lower, -2.87%
- CC(C)C1=Nc2cccc3cccc(c23)N1 — lower, -3.35%
- Fc1ccc(C2=Nc3cccc4cccc(c34)N2)cc1 — lower, -0.82%
- c1coc(C2=Nc3cccc4cccc(c34)N2)c1 — lower, 8.06%
- CC(=C\c1ccccc1)/C=C1/SC(=S)N(CCCC(=O)O)C1=O — lower, 2.05%
- CC(=O)c1ccc(NC(=O)CCCN2C(=O)/C(=C/C(C)=C/c3ccccc3)SC2=S)cc1 — lower, 4.61%
- CC(=C\c1ccccc1)/C=C1/SC(=S)N(CCC(=O)O)C1=O — lower, -2.12%
- CC(=C\c1ccccc1)/C=C1/SC(=O)N(CCCC(=O)Nc2ccc(C(=O)O)cc2)C1=O — lower, 0.71%
- CC1=C(C(=O)N(C)C)C(c2cccs2)NC(=O)N1 (stereo not given) — lower, 4.4%
- O=C(CS(=O)(=O)c1ccc(F)cc1)N1CCN(c2ccccc2)CC1 — lower, -1.09%
- Cc1ccc(Nc2ccccc2)cc1 — lower, 6.07%
- c1ccc(Nc2ccccc2)cc1 — lower, -0.33%
- Cc1cc(NC(=O)CSc2nnc(C)n2-c2ccccc2)no1 — lower, 1.46%
- COc1ccc2c(c1)O[C@H](c1ccc3c(c1)OCO3)[C@@H](OC(=O)N[C@H]1CCCc3ccccc31)C2=O — lower, 4.66%
- COC(=O)[C@@H](NC(=O)O[C@H]1C(=O)c2ccc(OC)cc2O[C@@H]1c1ccc2c(c1)OCO2)C(C)C — lower, 12.9%

In the case of CCC(C)(C)n1nnnc1C(c1ccc2ncccc2c1)N1CCN(c2nc3ccccc3s2)CC1 (stereo not given), the inhibition is reported as -9.25% and 0.75%.
In the case of CCC(C)(C)n1nnnc1C(c1cc2cc(OC)ccc2[nH]c1=O)N1CCc2ccccc21 (stereo not given), the inhibition is reported as 3.72% and -1.49%.
